Test results taken from PubChem BioAssay (NCATS).
Inconclusive results are not listed. Entries that show only a call come without a potency. The source made the active and inactive calls. The call rests on the fitted dose curve; in most records, active means well fitted inhibition curve with a large enough effect; inconclusive means small, poorly fitted or top-dose-only effect; inactive means no such curve, though single readings can be large or run the other way.

target: Retinaldehyde dehydrogenase 3 (Homo sapiens) (UniProt P47895); test: qHTS for Inhibitors of the Aldehyde Dehydrogenase Family (ALDH1A3) Primary screen (AID 2061315); conditions: ALDH inhibition qHTS; series mostly up to 56 µM

SMILES	Potency
COc1cc2c(cc1OC)CC(=O)N(CCCNC[C@H]1Cc3cc(OC)c(OC)cc31)CC2	inactive
Cc1ccc(C(C)C)c(O[C@@H]2O[C@H](CO)[C@@H](O)[C@H](O)[C@H]2O)c1	inactive
CCOc1nc2cccc(C(=O)O)c2n1Cc1ccc(-c2ccccc2-c2nn[nH]n2)cc1	inactive
COc1c(O[C@@H]2O[C@H](CO)[C@@H](O)[C@H](O)[C@H]2O)c(CCC(=O)O)cc2ccoc12	inactive
COC(=O)C(Cc1ccccc1)NC(=O)c1ccccc1 (centres undefined)	inactive
C=CC1(C)C=C2C(=O)OC(=O)C3=C(CCCC3(C)C)C2(O)CC1 (centres undefined)	inactive
COC1(CC(C)C)NC(=O)C(O)(Cc2ccccc2)NC1=O (centres undefined)	inactive
Cc1cc(CNC(=O)c2cc(C(=O)NCc3ccc(F)c(C)c3)ncn2)ccc1F	inactive
CC1(C)CCCC2(C)C3=C(C(=O)OC3O)C(O)CC12 (centres undefined)	inactive
CC1=C(CO)CC(C(C)C2CCC3C4CC=C5CC(OC6OC(COC7OC(CO)C(O)C(O)C7O)C(O)C(O)C6O)CC(O)C5(C)C4CCC23C)OC1=O (centres undefined)	inactive
COc1ccc(C(O)C(C)OC2OC(CO)C(O)C(O)C2O)cc1 (centres undefined)	inactive
C=C1CCC2C(C)(C(=O)O)CCCC2(C)C1CCC(C)CC(=O)O (centres undefined)	inactive
C[C@]12CCC[C@](C)(C(=O)O)C1CCC13CC(CO)C(CCC12)C3 (some centres undefined)	inactive
CCCCC1CCN(CCCC(=O)c2ccccc2C)CC1	inactive
